# Test results reported in PubChem BioAssay AID743279 (National Center for Advancing Translational Sciences (NCATS), 2014).
# The whole screen tested about 360,000 compounds, of which about 17,000 (4.7%) were called active. Not shown: some 5% with an inconclusive outcome. For the sample, actives were picked, then their nearest neighbours and some compounds at random. Values without a mark were called inactive. Cut-off read from the data, not from the text of the source: active = activity change below about -50%; inconclusive = mostly about -30% to -49%; inactive = weaker than that.
# Experiment: qHTS for Inhibitors of Inflammasome Signaling: IL-1-beta AlphaLISA Primary Screen
# Details: THP-1 LPS/ATP IL-1B secretion, 16 h; at 57.5 µM, active compounds read low
# Method in brief: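 Secreted IL-1B measured by AlphaLISA bead assay after 16 h compound exposure of THP-1 cells; compounds (final up to 57.5 uM) added 1 h before LPS (250 ng/mL) and ATP (1.25 mM) stimulation; lower signal means less secretion.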
# % is set by controls: 0 for no effect and ±100 for the full control effect.
row,Structure (SMILES),activity change
1,CCC1(CC)Cc2ccccc2-c2nc(CCl)[nH]c(=O)c21,38.6%
2,OC(c1ccccc1)c1nc(-c2cnc3ccccc3c2)cs1 (stereo not given),32.8%
3,CC(=O)Nc1ccc2c3c(ccc([N+](=O)[O-])c13)CC2,18.1%
4,C=CCOc1ccc(/C=N/NC(=O)C(C)Sc2ccccn2)cc1OCC (stereo not given),-1.69%
5,COc1ccc(-c2csc(Nc3ccc(O)cc3)n2)cc1,-79.3% (active)
6,COC(=O)c1ccc(C2C(Oc3ccccc3C)C(=O)N2CCc2ccc(OC)c(OC)c2)cc1 (stereo not given),-21.3%
7,C[C@@H]1CN([C@H](C)CO)C(=O)CCCn2cc(nn2)CO[C@H]1CN(C)S(=O)(=O)c1ccc(Oc2ccccc2)nc1,17.8%
8,COc1ccc(C(=O)OCC(=O)Nc2cc(C)on2)cc1F,10.7%
9,c1ccc2c(NC3C4CC5CC(C4)CC3C5)nc(N3CCOCC3)nc2c1 (stereo not given),-79.7% (active)
10,COc1cc2ccccc2cc1C(=O)N(CCN(C)C)c1nc2c(F)cccc2s1,14.7%
11,O=C(C=CC(=O)Nc1ccc(F)cc1F)Nc1ccc(F)cc1F,36.7%
12,COc1ccc(NC(=O)CSc2nnnn2-c2cccc(OC)c2)cc1,-9.12%
13,COc1ccc(/C=C2/CCCc3ccccc3C2=O)cc1,0%
14,COc1cccc(CNS(=O)(=O)c2ccc3c(c2)N(C(C)=O)CCS3)c1,-9.03%
15,NNc1cccc(C=Cc2ccccc2)cc1=O,-13.4%
16,CCOc1ccc(NC(=O)c2ccccc2NS(C)(=O)=O)cc1,-7.57%
17,CCN(CC)C(=O)CSc1ncnc2c1cnn2-c1ccccc1,-11.6%
18,O=C(Cn1nnc(N2CCCCC2)n1)c1ccc(Cl)c(Cl)c1,-1.15%
19,O=C(NCc1ccccc1)C1=C[C@@H](c2ccc(C(F)(F)F)cc2)C[C@@H](OCc2ccc(CO)cc2)O1,-53.9% (active)
20,C#CCOCCOCCOCCNc1nc(N2CCN(C(=O)Cn3cc(CCO)nn3)CC2)nc(N2CCN(C(=O)Cn3cc(CCCN=C(N)N)nn3)CC2)n1,12.6%
21,O=C(CN1C(=O)S/C(=C\c2ccccc2Cl)C1=O)NC1C=CS(=O)(=O)C1 (stereo not given),-99.6% (active)
22,COc1ccc(-c2oc3ncn(Cc4ccco4)c(=N)c3c2-c2ccc(OC)cc2)cc1,-65.2% (active)
23,COc1ccc(NC(=O)N(C)C[C@@H]2OCc3cn(nn3)CCCC(=O)N([C@H](C)CO)C[C@H]2C)c(OC)c1,9.8%
24,CCCCc1ccc(NC(=O)CN2C(=O)NC(Cc3ccccc3)C2=O)cc1 (stereo not given),-1.39%
25,COc1ccccc1NC(=O)CC(NCCN(C)C)C(=O)O (stereo not given),12.6%
26,CC(C)Cn1cc(-c2cncc3nccn23)cn1,-7.82%
27,Cc1ccccc1OS(=O)(=O)c1cccc([N+](=O)[O-])c1,27.3%
28,Cc1cc(C)nc(NNC2=CC(=O)CC(C)(C)C2)n1,31.9%

row,Structure (SMILES),activity change
1,CC1=NC2(CCCc3c2no[n+]3[O-])N(O)C1(C)C (stereo not given),1.59%
2,CCCCCCN1C[C@H](O)[C@@H](n2cc(C3CC3)nn2)C[C@@H]1c1ccc(Cl)cc1,82%
3,O=C(NN=CC=Cc1ccccc1)C(O)C(O)C(=O)NN=CC=Cc1ccccc1 (stereo not given),-17.2%
4,O=C(Nc1cccc(O)c1)c1ccc(C(=O)c2ccccc2)o1,-53.4% (active)
5,NC(=O)C1(Nc2ccc(-c3ccccc3)cc2)CCCC1,3.69%
6,CCc1nc(Nc2ccc(NC(C)=O)cc2)c2oc3ccccc3c2n1,-1.52%
7,CCC(=O)OCc1c(C(F)(F)F)nn(C)c1Oc1cccc(C(F)(F)F)c1,2.89%
8,CS(=O)(=O)c1sc2nc(-c3ccccc3)cc(-c3ccccc3)c2c1N,-67.8% (active)
9,CCc1ccccc1NC(=O)[C@@H]1CCC(=O)N1C1OC(=O)c2c1ccc(OC)c2OC (stereo not given in full),-9.95%
10,O=C(N/N=C/c1cccc(Br)c1)c1ccc(N2CCCC2=O)cc1,-55.3% (active)
11,O=C1/C(=C\c2ccc(O)cc2)CCC1CNc1ccc(Cl)cc1 (stereo not given),-106% (active)
12,C=CCOc1c(Br)cc(/C=N\n2nnnc2N)cc1OC,0%
13,NS(=O)(=O)c1ccc(CNC(=O)c2cccc(S(=O)(=O)N3CCc4ccccc43)c2)cc1,-11.1%
14,CCOc1ccc(CN2CCCN(C)CC2)cc1,14.6%
15,CC(=O)Nc1cccc(-c2ccnc3c2CC(C)(C(=O)NCc2ccco2)O3)c1 (stereo not given),78.5%
16,COc1cccc(OC)c1C(=O)Nc1ccc2c(c1)n(C)c(=O)n2C,0%
17,Cc1cc(Br)cn2c(Cc3ccccc3C(F)(F)F)c(C3CCCCC3)nc12,1.07%
18,CC(=O)c1cccc(NC(=O)COc2ccc(S(=O)(=O)N3CCOCC3)cc2)c1,-9.57%
19,CCN1/C(=C/c2ccc3ccc(C)cc3[n+]2CC)Sc2ccccc21,-101% (active)
20,CCOc1ccc(CCN2C(=O)c3cccnc3C2=O)cc1OCC,-0.139%
21,CC(=O)Nc1ccccc1OC(=O)N1CCOCC1,4.54%
22,CC(=O)c1ccc2c(c1)OCCOCCOc1ccc(C(C)=O)cc1OCCOCCO2,0%
23,CNC(=S)NNC(=O)c1oc2nc(-c3ccccc3)cc(-c3ccco3)c2c1N,-18%
24,CCC/C(C)=N\Nc1nc2c(c(=O)n(C)c(=O)n2C)n1C,6.47%
25,Cc1nn(-c2ncccn2)c2c1C(=O)CC(C)(C)C2Br (stereo not given),-64.8% (active)
26,CC(C)(CCl)C(=O)Nc1ccc(Sc2ccc(F)cc2)cc1,-12.9%
27,CC1(C)CC(=O)C=C(c2ccccc2CO)C1=O,22.9%
